Experimental data reported in PubChem BioAssay AID602292 (National Center for Advancing Translational Sciences (NCATS), 2012).
Screen size: about 1,300 compounds; about 380 (29%) were called active. Not shown: some 37% with an inconclusive outcome. The call rests on the fitted dose curve; in most records, active means well fitted inhibition curve with a large enough effect; inconclusive means small, poorly fitted or top-dose-only effect; inactive means flat fitted curve, though single readings scatter. The list shows a part of the results.

Molecular target: Thyrotropin receptor (Homo sapiens) (UniProt P16473)
Sequence (P16473 whole entry, looked up): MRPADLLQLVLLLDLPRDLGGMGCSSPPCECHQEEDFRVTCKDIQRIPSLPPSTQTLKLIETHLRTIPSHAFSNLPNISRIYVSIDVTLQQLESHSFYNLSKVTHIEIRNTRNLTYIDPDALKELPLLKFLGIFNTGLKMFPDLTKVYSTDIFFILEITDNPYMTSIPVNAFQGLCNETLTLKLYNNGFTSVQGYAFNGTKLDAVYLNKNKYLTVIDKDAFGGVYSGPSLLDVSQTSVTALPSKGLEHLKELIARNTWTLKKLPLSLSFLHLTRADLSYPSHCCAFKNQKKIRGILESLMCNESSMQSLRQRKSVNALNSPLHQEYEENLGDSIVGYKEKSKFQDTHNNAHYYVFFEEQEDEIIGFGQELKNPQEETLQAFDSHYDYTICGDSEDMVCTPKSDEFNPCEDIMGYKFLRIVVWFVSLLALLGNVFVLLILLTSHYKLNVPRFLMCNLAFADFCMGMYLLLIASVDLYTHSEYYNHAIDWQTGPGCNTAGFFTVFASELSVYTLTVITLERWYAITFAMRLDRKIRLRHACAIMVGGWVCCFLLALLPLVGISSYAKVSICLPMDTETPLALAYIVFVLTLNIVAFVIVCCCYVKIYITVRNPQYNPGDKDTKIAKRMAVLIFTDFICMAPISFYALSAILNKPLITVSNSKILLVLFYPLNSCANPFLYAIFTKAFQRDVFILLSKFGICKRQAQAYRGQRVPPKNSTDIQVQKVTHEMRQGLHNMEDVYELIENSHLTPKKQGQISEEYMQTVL
Experiment: qHTS for antagonists of the Thyroid Stimulation Hormone Receptor: Hit Validation in Primary Screen; further: nearly all actives have a fitted effect of over 80% in size
Conditions: TSHR-expressing cells, cAMP antagonist mode; series mostly up to 58 µM
Source text: The thyroid-stimulating hormone receptor (TSHR) is a member of the 7 trans-membrane-spanning receptor (7TMR) family of cell surface receptors. TSHR-mediated hyperthyroidism is important in thyroid pathology. The development of small molecule antagonists of TSHR may lead to therapeutic approaches for TSHR-mediated hyperthyroidism caused by constitutively activating mutations or stimulating auto-antibodies associated with Graves' disease. Graves' disease is the leading cause of hyperthyroidism and is caused by autoantibodies that stimulate TSHR (TsAbs) causing thyroid growth and unregulated overproduction of thyroid hormones and existing treatments have liabilities (agranulocytosis). In addition, TSHRs are known to be expressed in multiple extrathyroidal tissues including bone, brain, kidney, testis, fat and cells of the immune system but the role of the TSHR in these tissues is not clear. Therefore, TSHR antagonists/inverse agonists could be used as probes of extrathyroidal TSHR function. Finally, TSHR inverse agonists, which are a subclass of antagonists that inhibit agonist-independent (or basal or constitutive) TSHR signaling, could be used to inhibit TSH-independent signaling in patients with recurrent or metastatic thyroid cancer who are receiving thyroid hormone to suppress TSH.
In collaboration between scientist from the NCGC and the NIDDK, a miniaturized HTRF high-throughput screen was developed. It's a cell based assay, where an anti cAMP antibody contains a fluorescent cryptate tag (excitation 337 nm; emission 620 nm) and the acceptor is cAMP-d2 (excitation 620 nm; emission 665 nm). When antibody and cAMP-d2 interact and are excited by a 337 nm light, a FRET occurs resulting in emission at 665 nm. The assay is competition between cAMP-d2 and cAMP (from the cell lysate). The homogeneous protocol allows for one step dispense after stimulation that is automation friendly. This is a hit validation assay using the primary screen format.
NIH Chemical Genomics Center [NCGC]
NIH Molecular Libraries Probe Centers Network [MLPCN]
Assay Provider: Marvin Gershengorn, NIDDK
1. 3ul of 200 TSHR freshly harvested cells/well are dispensed into a 1536 TC-treated white solid bottom plate.
2. Through pintool addition, 23nl of compounds and control in 100% DMSO are added to the plate.
3. Then 1ul of EC80 TSH (4nM final) is added to the plate.
4. Assay is incubated at 37 deg C for 2 hours.
5. 2ul of cAMP antibody diluted 1:20 in lysis buffer is added.
6. Immediately following, 2ul of d2 diluted 1:20 in HBSS is added seperately.
7. The assay is incubated for 30 minutes at ambient room temperature.
8. The result is obtained by using a ViewLux read-out with HTRF settings.
Potency means the concentration at half of the fitted maximal effect.

Q: With `COC(=O)C1=C(c2ccc(-c3ccccc3)c(F)c2)C[C@@H]2CC[C@H]1N2C(=O)NCCOc1ccccc1` as the compound, how does the Potency read?
A: 5.36 µM (active)

Q: With `COC(=O)C1=C(c2ccc(OC(F)(F)F)cc2)C[C@@H]2CC[C@H]1N2C(=O)N1CCC(C)CC1` as the compound, how does the Potency read?
A: 30.1 µM (active)

Q: With `COC(=O)C1=C(c2ccc(OCc3ccccc3)cc2)C[C@@H]2CC[C@H]1N2C(=O)NCc1cccc(OC)c1` as the compound, how does the Potency read?
A: inactive

Q: For `COc1cc(C(C)=O)ccc1OC(=O)N(C)c1ccccc1`, which Potency is on record?
A: inactive

Q: For `Oc1ccc(Cl)cc1Cc1cc(Cl)ccc1O`, which Potency is on record?
A: 30.1 µM (active)

Q: `CCN(CC)S(=O)(=O)c1ccc(NN=C(C#N)C#N)cc1` was tested. Which Potency did it give?
A: 6.01 µM (active)

Q: How did the Potency turn out when `CNc1ccc2oc(C[C@H]3O[C@@]4(CC[C@H]3C)O[C@H]([C@H](C)C(=O)c3ccc[nH]3)[C@H](C)C[C@H]4C)nc2c1C(=O)O` was run?
A: inactive

Q: Which Potency does the source give for `COC(=O)C1=C(c2ccc(-c3ccccc3)c(F)c2)C[C@@H]2CC[C@H]1N2C(=O)NCc1ccco1` here?
A: 21.3 µM (active)

Q: `Cc1nc2ccccc2c(=O)n1-c1cccc(C(F)(F)F)c1` was tested. Which Potency did it give?
A: inactive

Q: How did the Potency turn out when `O=C(Nc1ccc(Oc2ccc(Cl)cc2)c(Cl)c1)c1cc(I)cc(I)c1O` was run?
A: 1.51 µM (active)

Q: `O=C(C1CCN(c2nc3ccc(Br)cc3s2)CC1)N1CCC2(CC1)OCCO2` was tested. Which Potency did it give?
A: 30.1 µM (active)

Q: With `CC12CCC3C(CC=C4CC5(CCC43C)OCCO5)C1CCC2=O` (centres undefined) as the compound, how does the Potency read?
A: inactive

Q: How did the Potency turn out when `COC(=O)C1=C(c2ccc(-c3ccccc3)c(F)c2)C[C@@H]2CC[C@H]1N2C(=O)NCCc1ccccc1` was run?
A: 6.01 µM (active)

Q: With `N#CC(C#N)=NNc1ccc([N+](=O)[O-])cc1` as the compound, how does the Potency read?
A: 2.69 µM (active)

Q: For `Cc1ccccc1-c1nc(CS(=O)CC(=O)N2CCC3(CC2)OCCO3)c(C)o1` (centres undefined), which Potency is on record?
A: inactive

Q: `COC(=O)C1=C(c2ccc(-c3ccccc3)c(F)c2)C[C@@H]2CC[C@H]1N2C(=O)NC(C)C` was tested. Which Potency did it give?
A: 23.9 µM (active)

Q: How did the Potency turn out when `COC(=O)C1=C(c2ccc(-c3ccccc3)c(F)c2)C[C@@H]2CC[C@H]1N2C(=O)NCC1CC1` was run?
A: 23.9 µM (active)

Q: With `COC(=O)C1=C(c2ccc(-c3ccccc3)c(F)c2)C[C@@H]2CC[C@H]1N2C(=O)NCCCOC(C)C` as the compound, how does the Potency read?
A: 23.9 µM (active)

Q: Which Potency does the source give for `CNc1cc(Cl)c2nonc2c1[N+](=O)[O-]` here?
A: 4.78 µM (active)

Q: How did the Potency turn out when `O=C(Nc1ccc2ccccc2c1)c1nn(C23CC4CC(CC(C4)C2)C3)cc1Br` was run?
A: inactive

Q: For `N#CC(C#N)=NNc1ccc(-n2ccc(C(F)(F)F)n2)cc1`, which Potency is on record?
A: 2.39 µM (active)

Q: `Nc1ccc(C2(c3ccc(N)cc3)c3ccccc3-c3ccccc32)cc1` was tested. Which Potency did it give?
A: 6.01 µM (active)

Q: `COc1cc(N2C(=O)CC(=O)NC2=O)cc(OC)c1OC` was tested. Which Potency did it give?
A: inactive

Q: With `Cc1ccc(-n2c(C)nc3ccccc3c2=O)c(C)c1` as the compound, how does the Potency read?
A: inactive
